Data on 36 sequences can be found in the OligoGym collection.
Further: reference of the scale not given here.

In the first assay the target is KCNMB2. Kind of assay: pooled miR-30 sensor sort-seq; sequence = guide strand. The conditions noted are these: shRNA.
For the sequence TTGATTTTTATTGTCTCTTCTG, the sensor-assay potency score (higher = more potent) is -0.466. On to TTTTGTTAGGATAACACTCTTC, for which the sensor-assay potency score (higher = more potent) was -0.026. In the case of TAACACTCTTCTGGTTTCCTTC, the sensor-assay potency score (higher = more potent) was -0.332.

Take TTATTGTCTCTTCTGTGTGGTA: the sensor-assay potency score (higher = more potent) was -0.319. Same read-out and setting: then TTTATTGTCTCTTCTGTGTGGT, with 0.74; and TAGGGAACTCATAACAGACTGC, with -0.389.

As for TTCCATGACAACATTCACCAGG, the sensor-assay potency score (higher = more potent) was -0.0986. With TTTTATTGTCTCTTCTGTGTGG, the sensor-assay potency score (higher = more potent) came to 0.163.

TGTTAGGATAACACTCTTCTGG came in with a sensor-assay potency score (higher = more potent) of -0.415. Same read-out and setting: the value for TAGGATAACACTCTTCTGGTTT was 0.203; that for TTTGTTAGGATAACACTCTTCT was 0.649; that for TTAGGATAACACTCTTCTGGTT was -1.15.

The next assay addresses KCNN2. The assay is described as above. The conditions noted are these: shRNA.
With ATTGATATCAACCACATCGCTC, the sensor-assay potency score (higher = more potent) was -0.533. In turn, TTAATTGATGAATAGCTTGCAG registered a sensor-assay potency score (higher = more potent) of 0.193. Sequence ATGAACAACTGTATTTCCCTGG displayed a sensor-assay potency score (higher = more potent) of 0.818. For the sequence TAATTGATGAATAGCTTGCAGG, the sensor-assay potency score (higher = more potent) was -0.772. TAGCTTGCAGGAATTTTCGTTG: the sensor-assay potency score (higher = more potent) is -0.466.

TTACACTTCTTAATTGATGAAT showed a sensor-assay potency score (higher = more potent) of -0.837.

In the case of TACTTTTGCATGATCTATCTTT, the sensor-assay potency score (higher = more potent) is -0.0765.

Turning to TTAGACACCACGATCTCGGGGG, the sensor-assay potency score (higher = more potent) worked out at 1.02. TTGATGAATAGCTTGCAGGAAT displayed a sensor-assay potency score (higher = more potent) of -0.859. On the same count and under the same terms, then TTCTTAATTGATGAATAGCTTG, with -1.14; and TTCTCGAAGTCTTCACTCCTTT, with -0.431; and TTGTCGTAGCTCTCCATCTGAG, with -1.04.

Another assay addresses KCNN3. The description is as above. The conditions noted are these: shRNA.
TTGGTCACTCAGCTTCCTCTGT displayed a sensor-assay potency score (higher = more potent) of -0.263.

Regarding AAAGTTACTAGTTACGTCCTGC, the sensor-assay potency score (higher = more potent) turned out to be 0.827. Turning to TTCTTTAGCAGCTTTGTGTGTT, the sensor-assay potency score (higher = more potent) was 0.0976. TAGGTCATGGCTATCCGCCAGT had a sensor-assay potency score (higher = more potent) of -0.594.

The sequence TTCTCCAGGTCTTCGCTCCGGT registered a sensor-assay potency score (higher = more potent) of -0.356. Take TTTGGCATGGTCAATCTTCTTT: the sensor-assay potency score (higher = more potent) was -0.404.

TTGAAGTTGATCTTGTTGAGGG yielded a sensor-assay potency score (higher = more potent) of 0.397. ATACATGACATTCTGCATCTTG displayed a sensor-assay potency score (higher = more potent) of 0.37. TTGTCGATCACGAAGAGCTGGA: the sensor-assay potency score (higher = more potent) came to 0.137. TAGATTAACCATGTTTCCCGAA: the sensor-assay potency score (higher = more potent) was -0.326. Still for that read-out and setting: then TACATGACATTCTGCATCTTGG, with -0.595; and TAAGTCATACATGACATTCTGC, with 0.0328.
